Results reported in PubChem BioAssay (NCI).
About 79,000 compounds went through this panel and 15% of them were active in at least one assay; those are over-represented in the sample as a whole. Rule as the data show it: active = growth inhibition above about 70%; inactive = the rest.

Columns and labels:
[1] = NCI Yeast Anticancer Drug Screen. Data for the rad50 strain (AID 155);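 also: 0% = growth of vehicle-only cultures of the same strain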; settings: S. cerevisiae rad50 strain growth inhibition; at 50.0 µM; stronger effect = higher value
Outline: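 Readout: growth inhibition relative to vehicle-treated cultures. Compound exposure was carried out in a genetically defined yeast strain deficient in DNA damage repair.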

[2] = NCI Yeast Anticancer Drug Screen. Data for the mec2-1 strain (AID 157); settings: S. cerevisiae mec2-1 strain, at 50.0 µM, stronger effect = higher value
Outline: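 Readout is yeast growth inhibition, normalised to vehicle-treated controls, in the mec2-1 strain exposed to compound.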

[3] = NCI Yeast Anticancer Drug Screen. Data for the sgs1 mgt1 strain (AID 161);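 also: 0% = growth of cultures given vehicle only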; settings: S. cerevisiae sgs1 mgt1 strain, at 50.0 µM, stronger effect = higher value
Outline: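 This yeast growth screen uses a strain with defined DNA-repair lesions; compound-treated growth is compared with vehicle-treated growth.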

[4] = NCI Yeast Anticancer Drug Screen. Data for the cln2 rad14 strain (AID 165);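 also: 0% = growth equal to vehicle treated cultures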; settings: S. cerevisiae cln2 rad14 strain, at 50.0 µM, stronger effect = higher value
Outline: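 Relative to vehicle controls, growth inhibition of compound-treated cln2 rad14 yeast was recorded.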

[5] = NCI Yeast Anticancer Drug Screen. Data for the mlh1 rad18 strain (AID 175); settings: S. cerevisiae mlh1 rad18 strain growth inhibition; at 50.0 µM; stronger effect = higher value
Outline: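 Test agents were incubated with a yeast strain of defined genotype (DNA damage repair defect). Inhibition of growth was derived by comparison with vehicle-exposed cultures.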

[6] = NCI Yeast Anticancer Drug Screen. Data for the bub3 strain (AID 167); settings: S. cerevisiae bub3 mutant strain, at 50.0 µM, stronger effect = higher value
Outline: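 Readout: yeast growth inhibition, expressed relative to vehicle-only wells. The test organism is a mutant strain from a panel with lesions in DNA repair or checkpoint genes.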

Measured: growth inhibition

CCCCCCC1(/C=C\c2ccccc2Cl)OCCO1
inactive: [1] 37.6% | [2] 31.5% | [3] 37.5% | [4] -9.6% | [5] 23.3%

Nc1ccc(I)cn1
inactive: [1] -3.35% | [2] 5.7% | [3] -3.65% | [4] -11.7% | [5] -3.95%

Brc1cccc2c(SCCCCCCSc3c4ccccc4nc4c(Br)cccc34)c3ccccc3nc12
inactive: [1] 3.1% | [2] -16.1% | [3] -18.8% | [4] -52.5% | [5] 5.85%

CCC[C@H]1C(=O)N=C(N)N1C(=O)OCc1ccccc1
inactive: [1] 0.9% | [2] 2.9% | [3] -5.5% | [4] -28.3% | [5] -7%

CCc1cccc(CC)c1NC(=O)c1ccc(C)cc1
inactive: [1] -6.25% | [2] -30% | [3] 9.4% | [4] 7.2% | [5] -4%

CCSC(C(OC(C)=O)C(OC(C)=O)C(COC(C)=O)OC(C)=O)n1cnc2c(=S)nc[nH]c21 (stereo not drawn)
inactive: [1] 6.75% | [2] -0.45% | [3] 9.35% | [4] 18.8% | [5] 1.7%

O=c1[nH]c2cc(Cl)ccc2nc1/C=C(\O)c1cccc2ccccc12
inactive: [1] 40.9% | [2] 15.2% | [3] 28.6% | [4] 17% | [5] 35%

Cc1ccc(N)c(C(=O)Nc2ccc(Br)cc2)c1
inactive: [1] -19.6% | [2] -18.6% | [3] -10.1% | [4] -8.85% | [6] -17.6% | [5] -16.6%

O=C1CCCCCCCCCCC1Sc1ccccc1 (stereo not drawn)
inactive: [1] -23.2% | [2] -36.6% | [3] -6.8% | [4] 3.1% | [5] -28.9%

COc1cc(C2C(Cl)C(=O)N2NC(=O)c2ccc(N)cc2)ccc1O (stereo not drawn)
inactive: [1] 5.15% | [2] -0.75% | [3] -25.1% | [4] -3.8% | [5] -8.75%

CCOC(=O)NCC(C)(C)N(C(=O)OCC)c1ccccc1
inactive: [1] -24.1% | [2] -42.1% | [3] -15.7% | [4] -9.95% | [5] -7.7%

Cc1oc2nc(N(C)C)nc(NN)c2c1C
inactive: [1] 10.1% | [2] 5.55% | [3] -4.55% | [4] -0.75% | [5] -13.8%

CCCC(SCC(=O)O)SCC(=O)O
inactive: [1] 14.4% | [2] -6.05% | [3] -6.85% | [4] -41.8% | [5] -17%

O=C(O)CC1(c2ccccc2)CCCCC1
inactive: [1] -1.1% | [2] 7.05% | [3] 0.65% | [4] -6.2% | [5] 2.3%

COc1ccc(C(=O)C[n+]2cc(Br)cc3ccccc32)cc1
inactive: [1] -3.1% | [2] 11.8% | [3] 1.5% | [4] 22.9% | [5] 54.5%

Cc1cc2c(C(C)C)c(O)c(O)c(C=Nc3ccccc3O)c2c(O)c1-c1c(C)cc2c(C(C)C)c(O)c(O)c(C=Nc3ccccc3O)c2c1O
inactive: [1] -25.3% | [2] -9.2% | [3] -20.9% | [4] -23.4% | [5] -26.3%

Cc1nn(-c2ccccc2)c(=O)n2c1nc1ccccc12
inactive: [1] -2% | [2] -9.5% | [3] 20.9% | [4] -43.1% | [5] 11.9%

COc1ccc(C2CN=NN2c2ccc([N+](=O)[O-])cc2)cc1 (stereo not drawn)
inactive: [1] -18.4% | [2] -16.6% | [3] -9.15% | [4] 28.2% | [5] -18%

CCOC(=O)c1c(C)[nH]c(=S)c(C#N)c1-c1ccc(Cl)cc1
inactive: [1] 13% | [2] 12.1% | [3] 34.4% | [4] 4.55% | [5] -1.55%

CN(C)c1ccc(SC2OC(CO)C(O)C(O)C2O)cc1 (stereo not drawn)
inactive: [1] -12.8% | [2] -5.25% | [3] -7.3% | [4] -54.5% | [6] 3.7% | [5] -10%

C(=C\c1ccc(/C=C/c2ccccc2)nn1)/c1ccccc1
inactive: [1] -5.8% | [2] -3.1% | [3] -1.65% | [4] -21.4% | [5] -2.1%

O=C(O)C1CC=CCC1C(=O)Nc1cccc(O)c1 (stereo not drawn)
inactive: [1] -16.9% | [2] -30.8% | [3] -51.7% | [4] 38.5% | [5] 6.25%

O/N=C1\CCCCC1C(NO)c1ccccc1 (stereo not drawn)
inactive: [1] 2.4% | [2] -4.25% | [3] -7.9% | [4] -16.4% | [5] 9.35%

CCCCCCCCCCCCCCCCCC(=O)[O][Al][O]C(C)C
inactive: [1] -38.1% | [2] -35% | [3] -10.8% | [4] 4.55% | [5] -14.9%

O=C1CCCC/C1=C1/SC(=Nc2ccccc2)C(=Nc2ccccc2)N1c1ccccc1
inactive: [1] 21.2% | [2] 16.1% | [3] 16.2% | [4] 31% | [5] 8.6%

N#CCC(CC#N)C(c1cccc2ccccc12)c1cccc2ccccc12
inactive: [1] 9.85% | [2] -2.45% | [3] -3.85% | [4] 3.25% | [5] -1.7%

CCCCCCCCC[N+]12CC[N+](CCCCCCCCC)(CC1)CC2
inactive: [1] 8.2% | [2] 15.2% | [3] -4.9% | [4] 2.15% | [5] 5.25%

O=c1/c(=C/c2ccccc2[N+](=O)[O-])sc2nnc(-c3cccnc3)n12
inactive: [1] 11.7% | [2] 6.45% | [3] 12.8% | [4] 21.1% | [5] 1.4%

O[C@]12c3ccccc3C1CCCCC2N1CCOCC1 (stereo partly drawn)
inactive: [1] -15.8% | [2] -41% | [3] -61% | [4] -8.45% | [5] -35.4%

COc1ccc2c(c1C)OC(C)C2=O (stereo not drawn)
inactive: [1] 9.65% | [2] 5.05% | [3] -3.9% | [4] -21.1% | [5] 0.7%

CCCCOC(=O)N1CCCCC1
inactive: [1] -9.75% | [2] -8.15% | [3] -17.3% | [4] -5.9% | [5] -5.75%

CC(C)(C)c1ccc(-c2nc3ccc(Cl)cc3c(=O)o2)cc1
inactive: [1] -26.6% | [2] -24.5% | [3] -7.85% | [4] -48.3% | [5] 0.45%

Nc1nc2c(C(=O)c3cccs3)nnn2c2cccc(Cl)c12
inactive: [1] -21.1% | [2] -21.1% | [3] -21.9% | [4] -12.2% | [5] -2.25%

CCOC(=O)C(=O)Cc1cc(=O)n(C)c2ccccc12
inactive: [1] 12.5% | [2] 16.1% | [3] 16.4% | [4] 1.8% | [5] 1.5%

O=[N+]([O-])c1cccc2nc3ccccc3c(NCCc3ccccn3)c12
inactive: [1] 13.3% | [2] -19.9% | [3] 20.6% | [4] -32.4% | [6] -17.1% | [5] 13.8%

CCN1C2=NCCN2C(=O)c2ccccc21
inactive: [1] -0.8% | [2] -11.2% | [3] 15.9% | [4] 15.1% | [5] 13.4%

C=CCNc1ccc(C)cc1
inactive: [1] 16.5% | [2] -8.15% | [3] 20.1% | [4] 13.4% | [5] 20.4%
